“And” between values parts separate entries of the source, which are not always exact repeats. Identical values can stand only once. Inconclusive results are not listed. A number with no mark means an inactive call. The source made the active and inactive calls. Unless noted, calls come from the whole dose curve; as a rule, active = well fitted cell-killing curve with a large enough effect in the repeat runs; inconclusive = weak or mixed curves, or effect the other way; inactive = no such curve, though single readings can be large or run the other way.
Molecular target: Retinoic acid receptor RXR-alpha (Homo sapiens) (UniProt P19793)
Sequence (P19793 whole entry, looked up): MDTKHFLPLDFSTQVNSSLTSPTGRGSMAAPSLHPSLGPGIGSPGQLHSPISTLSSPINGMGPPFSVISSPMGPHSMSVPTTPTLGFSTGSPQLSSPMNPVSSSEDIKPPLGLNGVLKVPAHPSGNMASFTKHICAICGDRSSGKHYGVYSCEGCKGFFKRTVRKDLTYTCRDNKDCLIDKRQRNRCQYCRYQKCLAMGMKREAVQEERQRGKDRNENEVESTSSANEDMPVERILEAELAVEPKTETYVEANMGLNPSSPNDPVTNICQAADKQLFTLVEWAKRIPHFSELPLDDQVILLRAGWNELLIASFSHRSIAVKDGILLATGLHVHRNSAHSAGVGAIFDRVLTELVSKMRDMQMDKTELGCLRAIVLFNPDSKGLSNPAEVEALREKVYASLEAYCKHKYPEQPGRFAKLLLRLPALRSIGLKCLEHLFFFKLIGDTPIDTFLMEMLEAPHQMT
Assay: qHTS assay to identify small molecule agonists of the RXR signaling pathway (AID 1159527; calls by dose curve; note: nearly all actives have a fitted effect of over 35% in size)
Settings: HEK293T RXRa-UAS-bla, beta-lactamase ratio, 16 h; series mostly up to 76.8 µM; activation: at the top concentration
Procedure, shortened: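 GeneBLAzer RXR-alpha-UAS-bla HEK 293T cells in medium with 2% charcoal-stripped FBS, pre-incubated 5 hr at 37 C, then exposed to compounds 16 hr. Beta-lactamase reporter read by FRET substrate, 2 hr room temperature, 460/530 nm emission.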
% is set by controls: 0 for no effect and ±100 for the full control effect.

Structure (SMILES)	activation
CNC(=O)Oc1cccc(N=CN(C)C)c1	-13.9%
C=CCOC(=O)C(C)(C)OC(=O)c1cc(-n2c(=O)cc(C(F)(F)F)n(C)c2=O)ccc1Cl	-12.7%
O=[N+]([O-])O[C@H]1CO[C@H]2[C@@H]1OC[C@H]2O[N+](=O)[O-]	-23.5% [at 35.3 µM]
C[C@H]1[C@@H]2Cc3ccc(O)cc3[C@@]1(C)CCN2C	0.597% [at 200 µM]
C[Si](Cn1cncn1)(c1ccc(F)cc1)c1ccc(F)cc1	-28.5%
CN(C)C(=O)Nc1cccc(OC(=O)NC(C)(C)C)c1	-8.43%
NP(N)(=O)NC(=O)c1ccc(F)cc1	0.779% [at 35.3 µM]
OC[P+](CO)(CO)CO	8.09%
CCN(C(C)=O)c1cccc(-c2ccnc3c(C#N)cnn23)c1	-0.763% [at 35.3 µM]
Oc1cccc(Cl)c1	13.6%
Cc1ccccc1	3.97%
O=C(Cc1ccccc1)c1ccccc1	-20.5%
O=C(O)c1cc(Cl)ccc1Cl	10.5%
Nc1c(Br)cc(Br)c2c1C(=O)c1ccccc1C2=O	1.05% [at 15.8 µM]
C=CC(=O)NC(C)(C)CC(C)=O	0.47%

Test system: not listed separately
Assay: qHTS assay to identify small molecule agonists of the RXR signaling pathway - cell viability counter screen (AID 1159529); note: nearly all actives have a fitted effect of over 50% in size; note: potency is the fitted concentration of half-maximal effect
Settings: RXR-alpha-bla HEK293T viability, CellTiter-Glo, 16 h; series mostly up to 76.8 µM; activity change, negative = cytotoxicity: at the top concentration
Procedure, shortened: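 RXR-alpha-UAS-bla HEK 293T cells in medium with 2% charcoal-stripped FBS were preincubated 5 hr, then exposed to compounds for 16 hr at 37 C. Viability was read as CellTiter-Glo luminescence after 30 min at room temperature.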

Structure (SMILES)	Potency	activity change, negative = cytotoxicity
CC(C)(C)CC(C)(C)c1ccc(O)cc1	17.4 µM (active) and 23.9 µM (active)	
CNC(=O)Oc1cccc(N=CN(C)C)c1		2.79%
c1ccc2sc(SNC3CCCCC3)nc2c1	inactive	
O=C(N[C@H]1CN2CCC1CC2)c1ccc2c(c1)OCCO2		12.7%
C=CCOC(=O)C(C)(C)OC(=O)c1cc(-n2c(=O)cc(C(F)(F)F)n(C)c2=O)ccc1Cl		-11.7%
C=CCc1ccc(OC(=O)Cc2ccccc2)c(OC)c1		2.65%
O=[N+]([O-])O[C@H]1CO[C@H]2[C@@H]1OC[C@H]2O[N+](=O)[O-]		-17.4% [at 35.3 µM]
C[C@H]1[C@@H]2Cc3ccc(O)cc3[C@@]1(C)CCN2C		2.23% [at 200 µM]
Cc1cnc(C2=NC(C)(C(C)C)C(=O)N2)c(C(=O)O)c1 (centres undefined)		4.96%
Cc1ncc(C[n+]2csc(CCO)c2C)c(N)n1		-4.97%
COc1cc(CC(C)N)c(OC)cc1Br (centres undefined)		0.389%
C[Si](Cn1cncn1)(c1ccc(F)cc1)c1ccc(F)cc1	inactive	
Cc1nc2ccccc2c(=O)n1-c1ccccc1Cl		5.2%
CN(C)C(=O)Nc1cccc(OC(=O)NC(C)(C)C)c1		2.41%
CN(C)c1ccc(N=O)cc1	34.8 µM (active)	
NP(N)(=O)NC(=O)c1ccc(F)cc1		4.7% [at 35.3 µM]
OC[P+](CO)(CO)CO		0.136%
C[C@@H]1C[C@@H]([C@H](O)CC2CC(=O)NC(=O)C2)C(=O)[C@@H](C)C1	inactive	
COC1=CC(=O)O[C@@H](/C=C/c2ccc3c(c2)OCO3)C1		-27.1%
CCN(C(C)=O)c1cccc(-c2ccnc3c(C#N)cnn23)c1		8.18% [at 35.3 µM]

Structure (SMILES)	Potency	activity change, negative = cytotoxicity
CCOC(=O)c1cn2nc(OP(=S)(OCC)OCC)cc2nc1C		7.82%
O=C(O)CCCOc1ccc(Cl)cc1Cl		7.13%
COc1ccc(C(=O)c2c(C)n(CCN3CCOCC3)c3ccccc23)cc1		5.24% [at 35.3 µM]
O=C(N/N=C/c1ccc([N+](=O)[O-])o1)c1cc([N+](=O)[O-])cc([N+](=O)[O-])c1O		5.15% [at 35.3 µM]
Oc1cccc(Cl)c1		8.16%
Cc1ccccc1		5.68%
O=C(NC(=O)c1cc(F)c(F)cc1Cl)Nc1cc(F)ccc1N1CCC(C(=O)O)CC1		0.848% [at 35.3 µM]
O=C(Cc1ccccc1)c1ccccc1		10.1%
CCOP(=S)(S)OCC		-14.2%
C[C@]12C=CC3=C4CCC(=O)C=C4CC[C@H]3[C@@H]1CC[C@@H]2O		-21.1%
CCCC[N+](CCCC)(CCCC)CCCC		-4.65%
CCCCC(CC)CO[N+](=O)[O-] (centres undefined)		4.59%
O=C(O)c1cc(Cl)ccc1Cl		-5.18%
Nc1ccccc1C(=O)OCCc1ccccc1		-23%
CCCSP(=S)(OCC)Oc1ccc(SC)cc1 (centres undefined)		-7.94%
CC(Oc1cccc(Cl)c1)C(=O)O (centres undefined)		25.5%
Nc1c(Br)cc(Br)c2c1C(=O)c1ccccc1C2=O		4.15% [at 15.8 µM]
C=CC(=O)NC(C)(C)CC(C)=O		-6.94%
CCCBr		11.1%
